Assay outcomes: PubChem, National Center for Advancing Translational Sciences (NCATS)
Only some compounds are listed: those with a hit (about 7.3% of all), similar ones and a draw of the others.
Tau fibril FP: inhibitors of human tau fibril formation. P10636. K18 P301L tau heparin fibrillization, Alexa594 FP, 6 h. Potency, µM (highest dose often 57.7 µM), for the others: at the highest dose activity, negative = inhibition, most hits filed as inhibitors. 280,000 tested, 0.39% active. AID 1468; also: potency is read from the fitted curve at half-maximal effect; % is scaled to controls: 0 for no effect and ±100 for the full control effect; nearly all actives have a fitted effect of over 55% in size
Target sequence (P10636 561-689 P618L limits assumed): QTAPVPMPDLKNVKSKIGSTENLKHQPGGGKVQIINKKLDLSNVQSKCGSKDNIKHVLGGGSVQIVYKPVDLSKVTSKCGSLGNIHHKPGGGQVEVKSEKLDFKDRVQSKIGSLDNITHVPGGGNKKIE
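Read-out: fluorescence polarization of Alexa 594-labeled tau (0.24 uM), 555 nm excitation, 632 nm emission. Mixtures held 15 uM unlabeled K18 P301L, compound and 20 uM heparin, pH 7 acetate buffer, incubated 6 hr at 37 C.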
Tau fluor cs: counter-screen for tau fibril formation inhibitors | tau K18 P301L Alexa594 fluorescence, heparin fibrillization | Potency, µM (doses to about 57.7 µM), inactives show at the top dose activity change, negative = decrease | 280,000 tested, 0.93% active | AID 1463; also: potency is read from the fitted curve at half-maximal effect; % is scaled to controls: 0 for no effect and ±100 for the full control effect; nearly all actives have a fitted effect of over 55% in size
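Human K18 P301L tau (15 uM unlabeled plus 0.24 uM Alexa 594-labeled, final) in 100 mM sodium acetate pH 7 was mixed with compound and 20 uM heparin and incubated 6 hr at 37 C.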
Tau fibril ThT: inhibitors of human tau fibril formation, thioflavin T binding | recombinant tau K18 P301L, heparin-induced fibrillization, ThT fluorescence | Potency, µM (titrated, usually from 57.4 µM), for inactives: at the top dose activity, negative = inhibition, hits mostly inhibitors | 270,000 tested, 2.1% active; also: potency is read from the fitted curve at half-maximal effect; % is scaled to controls: 0 for no effect and ±100 for the full control effect; nearly all actives have a fitted effect of over 55% in size
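In this qHTS, human K18 P301L tau is incubated with compound and heparin for 6 hr at 37 C, and Thioflavin T fluorescence then reports fibril load.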
RORg inh: blocks mouse ROR gamma transcriptional activity | Drosophila S2 Gal4-RORgamma UAS-luciferase reporter, 20 h | 310,000 tested, 5.4% active | Potency, µM (titrated, usually from 53.6 µM), for inactives: top-dose activity change, negative = inhibition, actives largely listed as inhibitors | AID 2551; also: potency is read from the fitted curve at half-maximal effect; % is scaled to controls: 0 for no effect and ±100 for the full control effect; nearly all actives have a fitted effect of over 60% in size
Target sequence (P51450 whole entry, looked up, the tested form may be a part): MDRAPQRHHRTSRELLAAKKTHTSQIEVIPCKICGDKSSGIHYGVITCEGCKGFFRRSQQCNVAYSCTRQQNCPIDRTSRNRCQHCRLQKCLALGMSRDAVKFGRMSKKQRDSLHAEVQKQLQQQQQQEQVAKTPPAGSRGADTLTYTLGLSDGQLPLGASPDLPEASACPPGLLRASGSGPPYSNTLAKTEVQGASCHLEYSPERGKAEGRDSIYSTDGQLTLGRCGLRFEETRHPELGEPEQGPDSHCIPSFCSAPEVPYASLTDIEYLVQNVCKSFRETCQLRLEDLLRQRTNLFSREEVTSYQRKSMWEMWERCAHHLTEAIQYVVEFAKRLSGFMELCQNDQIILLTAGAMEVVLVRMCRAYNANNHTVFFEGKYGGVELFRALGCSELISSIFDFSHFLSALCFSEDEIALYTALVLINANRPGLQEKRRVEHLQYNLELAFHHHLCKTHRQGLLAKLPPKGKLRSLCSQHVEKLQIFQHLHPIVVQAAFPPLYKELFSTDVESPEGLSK
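In this cell-based reporter format, copper sulfate (700 uM final) drives Gal4–ROR gamma fusion expression from a metallothionein promoter in Drosophila Schneider cells; compounds preincubated 1 hr, reporter read after 20 hr at ambient temperature.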
Gal4-VP16 FLuc: counter-screen for ROR gamma inhibitors: Gal4-VP16 reporter; Drosophila S2 Gal4-VP16 UAS-luciferase, luminescence, 20 h; Potency, µM (series often up to 53.6 µM), for inactives: top-dose activity, negative = inhibition, most hits filed as inhibitors; 310,000 tested, 3.5% active; AID 2546;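 also: Gal4-VP16 expression switched on by copper sulfate through the metallothionein promoter; potency is read from the fitted curve at half-maximal effect; % is scaled to controls: 0 for no effect and ±100 for the full control effect; nearly all actives have a fitted effect of over 50% in size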
Tau fibril TEM: Inhibits tau K18 fibrillization by TEM grading; shares compounds with Tau fibril ThT; recombinant tau K18 P301L fibrillization, TEM grading; hits give high values; fibril grade (0 = clumped fibrils, 4 = only tiny pieces) (concentration not given with the values); 45 tested, 70% active; AID 1719;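 active = compounds whose electron micrographs showed tau fibrils broken into shorter filaments or fragments, graded high on fibril breakup; inconclusive = micrographs gave an unclear fibril picture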
tau fibril sed: reduces sedimented tau K18 P301L aggregates; shares compounds with Tau fibril ThT; recombinant tau K18 P301L (four-repeat tau fragment), sedimentation SDS-PAGE densitometry; inhibition, % at 100 µM; 110 tested, 50% active; AID 1720; in the data active = inhibition above about 40%; inconclusive = no clear call, values can overlap the other calls; inactive = below about 18%
Active calls of the source: *; ? = inconclusive; . = not tested or not shown; [ ] = remark or other dose. Unless noted, calls follow the shape of the dose curve; as a rule, active = well fitted curve in the direction sought with a large enough effect; inconclusive = small, poorly fitted or top-dose-only effect, or another doubt; inactive = no such curve, though single readings can be large; an effect the other way counts as inactive or inconclusive.

SMILES	Tau fibril FP	Tau fluor cs	Tau fibril ThT	RORg inh	Gal4-VP16 FLuc	tau fibril sed	others
CN(C1CCCCC1)S(=O)(=O)c1ccc2c(c1)c(=O)c(C(=O)N1CCN(c3ccccc3)CC1)cn2C	0.2%	-8.9%	3.6%	.	.	.
O=C(Cn1c(=O)c(CNc2ccccc2)cc2cc3c(cc21)OCCO3)Nc1ccccc1Cl	?	?	8.91µM*	.	.	62.0*	Tau fibril TEM=0
Cc1ccc(C)c(NC(=O)CCCN2C(=O)C(c3ccccc3)Oc3cccnc32)c1 (configuration not stated)	4.4%	4.0%	-0.3%	.	.	.
O=C(Nc1cccc(-c2nc3ccccc3o2)c1)c1cc([N+](=O)[O-])ccc1N1CCOCC1	?	?	-21.7%	.	.	17.0
COc1ccc(N(C(=O)COc2ccccc2OC)S(=O)(=O)c2ccc(Cl)cc2)cc1	13.6%	-24.7%	?	.	.	.
O=C(O)CN1C(=O)/C(=C/c2ccc(-c3cccc(Cl)c3)o2)SC1=S	.	.	.	.	.	14.0
COC(=O)c1ccccc1NC(=O)CCC(=O)N1CCOc2ccccc21	7.7%	12.0%	12.1%	.	.	.
CCn1c(CSc2nccn2C)nc2cc(C(=O)O)ccc21	?	-5.4%	3.98µM*	-2.9%[10 µM]	-11.2%	56.0*	Tau fibril TEM=3*
CCN(Cc1ccccc1)S(=O)(=O)c1ccc(-c2coc(C)n2)cc1	-5.8%	-16.6%	-12.3%	.	.	.
CN(C)c1ccc(N2C(=O)CSC2=S)cc1	?	?	4.47µM*	?	?	11.0
N#Cc1cccc(NC(=O)c2ccc3c(c2)N(Cc2cccc(Cl)c2)C(=O)c2ccccc2S3(=O)=O)c1	12.6µM*	-22.1%	16.0%	.	.	4.0
Cc1ccc2cccc(NC(=O)c3ccc(Br)o3)c2n1	-6.0%	-21.9%	-10.7%	-14.1%	-4.1%	.
Oc1ccc2ccccc2c1C=Nc1ccc(Cl)cn1	6.3%	0.7%	-1.3%	?	1.3%	.
COC(=O)c1nn(-c2ccc(OC)cc2)c(=O)c2c(N)sc(C)c12	3.2%	-27.0%	?	-1.1%	-5.7%	44.0*	Tau fibril TEM=?
Cn1cc(Cl)c(C(=O)Nc2cccc(Cl)c2Cl)n1	2.9%	-4.2%	-10.0%	-34.4%	?	8.0
COc1ccc2[nH]c(=O)c(CNc3cccc(C)c3)cc2c1	5.9%	-1.6%	-8.4%	-39.7%	5.0%	85.0*	Tau fibril TEM=4*
COc1cc(C(CCN2CCCC2)c2c(OC)cc(OC)c3c2OC(=O)CC3c2ccc(N(C)C)cc2)cc(OC)c1OC (configuration not stated)	.	.	.	12.2%	0.1%	.
Nc1c(-c2ccccc2)cc[nH]c1=O	.	.	.	.	.	9.0
CCOC(=O)CN1C(=O)S/C(=C/C=C/c2ccc(N(C)C)cc2)C1=O	?	0.1%	2.24µM*	1.5%	-13.5%	.
CC(=O)Nc1nc(C)c(-c2csc(Nc3cccc([N+](=O)[O-])c3)n2)s1	?	?	?	-23.7%	-29.2%	13.0
COc1ccc(OC)c(CNS(=O)(=O)c2ccc3[nH]c4c(c3c2)CCCCC4)c1	10.5%	?	-13.1%	.	.	.
CCOC(=O)c1nn(-c2ccc(C)cc2)c(=O)c2c(N)scc12	?	?	14.1µM*	?	1.2%	?
CCn1nccc1C(=O)Nc1cc(Cl)cc(Cl)c1	28.2µM*	?	?	?	-5.1%	?
CCOC(=O)c1nn(-c2ccc(Cl)cc2)c(=O)c2c(N)scc12	.	.	.	.	.	62.0*
O=C(CCS(=O)(=O)c1ccccc1)Nc1nncs1	.	.	.	-43.4%	-16.0%	.
SMILES	Tau fibril FP	Tau fluor cs	Tau fibril ThT	RORg inh	Gal4-VP16 FLuc	tau fibril sed	others
O=C(Nc1ccc(OC(F)(F)F)cc1)Nc1cccc([N+](=O)[O-])c1	4.47µM*	1.78µM*[quencher]	?	?	6.31µM*	13.0
CC1CCc2c(sc(NC(=O)COc3ccccc3C(C)(C)C)c2C#N)C1 (configuration not stated)	?	-4.9%	?	.	.	.
CCN1C(C)=C(C(=O)OC)C(c2ccccc2)N2C(=O)[C@](O)(C(=O)OC)CC(C(C)=O)=C12 (some centres not stated)	-1.1%[11.6 µM]	-10.2%[11.6 µM]	-9.3%[11.5 µM]	7.3%[10 µM]	-1.7%[10 µM]	.
CC(=O)NCCNc1ncncc1-c1ccc(N(C)C)cc1	.	.	.	?	-18.8%	.
CCOc1ccc(-n2c(SCC(=O)N3CCCCCC3)nc3c([nH]c4ccccc43)c2=O)cc1	0.4%	-3.3%	11.9%	.	.	.
CC(=O)Nc1nc(C)c(-c2csc(Nc3ccc(O)cc3)n2)s1	-12.2%	14.1µM*[quencher]	8.91µM*	?	-26.3%	?	Tau fibril TEM=0
O=C(CCNC(=O)c1ccco1)Nc1ccc(Cl)cc1F	.	.	.	19.9%	-7.7%	.
COc1cc(C(=O)Nc2cccc(OCc3cc(=O)n4c(C)csc4n3)c2)cc(OC)c1OC	?	?	-1.1%	.	.	.
Cc1cccc(C)c1NC(=S)N1CCOCC1	0.4%	-9.9%	-6.5%	2.7%	0.4%	.
COc1c(O)cc2oc(-c3ccc(O)cc3)cc(=O)c2c1O	3.4%	-10.2%	?	?	?	.
Oc1ccccc1CNc1cccc2cccnc12	?	15.8µM*[quencher]	6.31µM*	?	?	61.0*	Tau fibril TEM=?
COc1ccc(Cl)cc1NC(=O)Nc1cnccn1	.	.	.	18.2%	8.1%	.
COc1cccc(OC)c1C(=O)NC(=O)Oc1c(F)cccc1F	.	.	.	-6.3%	0.8%	.
Cc1nc(C)c(-c2csc(NCc3ccccc3)n2)s1	-3.1%	-15.2%	-14.2%	-28.7%	-5.5%	.
CCOC(=O)c1nn(-c2ccc(F)cc2)c(=O)c2c(N)scc12	1.2%[2.34 µM]	-0.9%	0.5%	11.0%	-11.0%	64.0*
COc1ccc(-c2cc(C(F)(F)F)nc(NCc3ccccc3)n2)cc1OC	?	-28.2%	-6.4%	.	.	.
